Each structure is given as a SMILES string. Records with an inconclusive call do not appear. The source made the active and inactive calls. Rule for the calls: active = hit-call score of the fitted dose curve at least 0.9, where 1 is the maximum; inconclusive = response in the unintended direction; inactive = score below 0.9.

This note sets out measurements from PubChem BioAssay (EPA / NIEHS).

The target of experiment [1] is human Matrix Metalloproteinase-9 (MMP9), MMP9 (gene 4318) (UniProt P14780). The experiment in a line: NVS_ENZ_hMMP9: NovaScreen (NVS) Enzymatic Assay for human Matrix Metalloproteinase-9 (MMP9) (AID 2283190).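 Note: cell-free recombinant MMP9 protease activity read by fluorescent substrate signal; active means inhibition seen as loss of fluorescence signal versus DMSO.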 Put shortly: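 Inhibition was scored as loss of fluorescence signal against DMSO controls. The recombinant protease was exposed to chemicals for 1 hour before reading; initial testing used 25 uM in duplicate.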
human Matrix Metalloproteinase-9 (MMP9), MMP9 (gene 4318), sequence (P14780 whole entry, looked up): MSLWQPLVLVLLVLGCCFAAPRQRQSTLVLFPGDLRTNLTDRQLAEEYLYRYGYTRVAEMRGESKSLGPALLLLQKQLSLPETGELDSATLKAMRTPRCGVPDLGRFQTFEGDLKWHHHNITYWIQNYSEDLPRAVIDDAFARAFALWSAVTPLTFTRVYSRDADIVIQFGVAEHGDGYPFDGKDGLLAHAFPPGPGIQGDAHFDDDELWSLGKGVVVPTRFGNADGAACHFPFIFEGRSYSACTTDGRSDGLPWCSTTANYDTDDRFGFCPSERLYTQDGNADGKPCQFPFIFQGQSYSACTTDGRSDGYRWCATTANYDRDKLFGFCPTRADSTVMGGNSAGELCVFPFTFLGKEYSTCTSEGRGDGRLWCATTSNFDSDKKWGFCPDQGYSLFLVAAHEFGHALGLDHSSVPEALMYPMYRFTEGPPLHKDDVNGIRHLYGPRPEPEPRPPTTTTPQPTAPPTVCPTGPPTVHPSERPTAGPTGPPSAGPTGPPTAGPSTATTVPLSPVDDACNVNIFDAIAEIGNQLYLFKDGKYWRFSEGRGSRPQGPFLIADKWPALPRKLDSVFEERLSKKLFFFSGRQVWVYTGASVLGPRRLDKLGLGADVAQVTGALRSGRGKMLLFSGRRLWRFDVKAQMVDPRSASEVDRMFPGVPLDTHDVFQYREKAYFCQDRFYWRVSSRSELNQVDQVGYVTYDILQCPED

Experiment [2] concerns the target human Phosphodiesterase 4A1 (PDE4A1), PDE4A (gene 5141) (UniProt P27815). The experiment in a line: NVS_ENZ_hPDE4A1: NovaScreen (NVS) Enzymatic Assay for human Phosphodiesterase 4A1 (PDE4A1) (AID 2283191). Put shortly:
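Cell-free recombinant human PDE4A1 with fluorescent substrate; product separated by electrophoretic mobility shift, 1 h. Screened at 25 uM, then up to 50 uM in concentration-response; loss of signal fitted against DMSO.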

The target of experiment [3] is human Protein Phosphatase, Mg2+/Mn2+ Dependent 1A (PPM1A), PPM1A (gene 5494) (UniProt P35813). The experiment in a line: NVS_ENZ_hPPM1A: NovaScreen (NVS) Enzymatic Assay for human Protein Phosphatase, Mg2+/Mn2+ Dependent 1A (PPM1A) (AID 2283198). Put shortly: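 Cell-free recombinant PPM1A phosphatase assay with fluorescent substrate, read 1 h after dosing by electrophoretic mobility shift. Chemicals screened in duplicate at 25 uM, then in concentration-response up to 50 uM; loss of activity versus DMSO.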
human Protein Phosphatase, Mg2+/Mn2+ Dependent 1A (PPM1A), PPM1A (gene 5494), sequence (P35813 whole entry, looked up): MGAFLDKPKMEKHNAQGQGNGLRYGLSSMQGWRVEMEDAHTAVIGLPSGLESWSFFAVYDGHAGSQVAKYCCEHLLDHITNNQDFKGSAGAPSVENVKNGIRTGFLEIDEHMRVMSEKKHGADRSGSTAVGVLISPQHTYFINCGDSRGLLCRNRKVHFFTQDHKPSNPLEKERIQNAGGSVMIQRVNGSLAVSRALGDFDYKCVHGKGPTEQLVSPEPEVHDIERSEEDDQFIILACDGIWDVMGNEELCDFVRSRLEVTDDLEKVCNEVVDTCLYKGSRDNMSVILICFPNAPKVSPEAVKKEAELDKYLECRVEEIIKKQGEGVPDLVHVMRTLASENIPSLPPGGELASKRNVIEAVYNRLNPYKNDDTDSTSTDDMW

Experiment [4] concerns the target human Mitogen- and Stress-activated Protein Kinase-1 (Msk1), RPS6KA5 (gene 9252) (UniProt O75582). The experiment in a line: NVS_ENZ_hMsk1: NovaScreen (NVS) Enzymatic Assay for human Mitogen- and Stress-activated Protein Kinase-1 (Msk1) (AID 2283187). Put shortly: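 Recombinant kinase with fluorescent substrate; product separated by electrophoretic mobility shift, read 1 h after dosing. Screened in duplicate at 25 uM; hits (e.g. ≥30% inhibition) tested in concentration–response up to 50 uM. DMSO baseline.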

Experiment [5] deals with cAMP-dependent protein kinase catalytic subunit alpha (Homo sapiens) (UniProt P17612). Briefly: NVS_ENZ_hPKA: NovaScreen (NVS) Enzymatic Assay for human Protein Kinase A (PKA) (AID 2283192). Put shortly: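 Recombinant human PKA with specific fluorescent substrate, product separated by electrophoretic mobility shift, read 1 h after dosing. Primary screen at 25 uM in duplicate; actives then run in concentration-response up to 50 uM, activity relative to DMSO.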

The target of experiment [6] is human Matrix Metalloproteinase-3 (MMP3), MMP3 (gene 4314) (UniProt P08254). Briefly: NVS_ENZ_hMMP3: NovaScreen (NVS) Enzymatic Assay for human Matrix Metalloproteinase-3 (MMP3) (AID 2283185). Put shortly:
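Cell-free recombinant human MMP3 activity, fluorescence intensity read 1 h after dosing. Primary screen duplicate at 25 uM, actives retested in concentration series; loss of signal vs DMSO baseline.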

Experiment [7] concerns the target human Phosphodiesterase 5 (PDE5), PDE5A (gene 8654) (UniProt O76074). Briefly: NVS_ENZ_hPDE5: NovaScreen (NVS) Enzymatic Assay for human Phosphodiesterase 5 (PDE5) (AID 2283194). Put shortly: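 Recombinant human PDE5 with specific substrate, read 1 h after dosing by fluorescence with electrophoretic mobility-shift separation of substrate and product. Initial single-concentration duplicate screen at 25 uM, actives followed in concentration series; loss of activity versus DMSO.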

The target in experiment [8] is human Phosphodiesterase 10 (PDE10), PDE10A (gene 10846) (UniProt Q9Y233). The experiment in a line: NVS_ENZ_hPDE10: NovaScreen (NVS) Enzymatic Assay for human Phosphodiesterase 10 (PDE10) (AID 2283195). Put shortly:
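Recombinant human PDE10 with fluorescent substrate, 1 h, product separated by electrophoretic mobility shift. Loss of enzyme activity fitted against DMSO; initial screen 25 uM in duplicate, actives run to 50 uM maximum.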

For experiment [9], the target named is human Phosphoinositide 3-kinase alpha (PI3Ka), PIK3CA (gene 5290) (UniProt P42336). Briefly: NVS_ENZ_hPI3Ka: NovaScreen (NVS) Enzymatic Assay for human Phosphoinositide 3-kinase alpha (PI3Ka) (AID 2283196). Put shortly: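 Chemicals were first screened at 25 uM in duplicate, then hits were run as concentration series up to 50 uM. Enzyme activity was measured by fluorescence after mobility-shift separation, with loss of signal relative to DMSO taken as activity.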

The target in experiment [10] is Serine/threonine-protein phosphatase PP1-alpha catalytic subunit (Homo sapiens) (UniProt P62136). The experiment in a line: NVS_ENZ_hPPP1CA: NovaScreen (NVS) Enzymatic Assay for human Protein Phosphatase 1 Aatalytic subunit Alpha (PPP1CA) (AID 2283200). Put shortly:
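Recombinant enzyme activity read by fluorescence with electrophoretic mobility shift separating substrate from product, 1.33 h after dosing; loss of signal vs DMSO baseline. Primary screen in duplicate at 25 uM; actives retested in concentration-response up to 50 uM.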

human Phosphodiesterase 4A1 (PDE4A1), PDE4A (gene 5141), sequence (P27815 whole entry, looked up): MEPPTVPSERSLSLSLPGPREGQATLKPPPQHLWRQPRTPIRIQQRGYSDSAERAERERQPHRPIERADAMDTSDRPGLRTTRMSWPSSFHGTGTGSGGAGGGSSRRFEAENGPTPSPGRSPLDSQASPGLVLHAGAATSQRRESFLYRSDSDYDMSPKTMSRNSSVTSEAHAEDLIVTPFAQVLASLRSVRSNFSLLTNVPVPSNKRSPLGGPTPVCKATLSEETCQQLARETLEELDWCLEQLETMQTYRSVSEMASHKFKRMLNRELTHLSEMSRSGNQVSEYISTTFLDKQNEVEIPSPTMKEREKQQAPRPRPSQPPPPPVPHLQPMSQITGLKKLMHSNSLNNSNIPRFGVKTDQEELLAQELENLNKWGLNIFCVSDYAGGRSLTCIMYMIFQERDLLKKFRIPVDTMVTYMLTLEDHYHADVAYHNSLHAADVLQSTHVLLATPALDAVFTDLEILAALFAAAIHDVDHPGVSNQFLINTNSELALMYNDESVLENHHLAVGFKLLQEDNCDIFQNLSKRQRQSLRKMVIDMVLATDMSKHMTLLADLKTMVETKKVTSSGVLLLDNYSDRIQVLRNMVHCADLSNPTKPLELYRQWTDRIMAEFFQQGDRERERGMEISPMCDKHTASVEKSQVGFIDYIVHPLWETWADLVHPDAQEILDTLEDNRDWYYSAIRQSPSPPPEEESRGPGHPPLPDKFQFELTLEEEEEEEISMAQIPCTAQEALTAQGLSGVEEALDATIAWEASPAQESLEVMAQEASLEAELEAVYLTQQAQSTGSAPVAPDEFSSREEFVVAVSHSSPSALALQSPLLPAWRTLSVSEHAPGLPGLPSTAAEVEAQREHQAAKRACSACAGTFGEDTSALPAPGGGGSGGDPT
human Mitogen- and Stress-activated Protein Kinase-1 (Msk1), RPS6KA5 (gene 9252), sequence (O75582 whole entry, looked up): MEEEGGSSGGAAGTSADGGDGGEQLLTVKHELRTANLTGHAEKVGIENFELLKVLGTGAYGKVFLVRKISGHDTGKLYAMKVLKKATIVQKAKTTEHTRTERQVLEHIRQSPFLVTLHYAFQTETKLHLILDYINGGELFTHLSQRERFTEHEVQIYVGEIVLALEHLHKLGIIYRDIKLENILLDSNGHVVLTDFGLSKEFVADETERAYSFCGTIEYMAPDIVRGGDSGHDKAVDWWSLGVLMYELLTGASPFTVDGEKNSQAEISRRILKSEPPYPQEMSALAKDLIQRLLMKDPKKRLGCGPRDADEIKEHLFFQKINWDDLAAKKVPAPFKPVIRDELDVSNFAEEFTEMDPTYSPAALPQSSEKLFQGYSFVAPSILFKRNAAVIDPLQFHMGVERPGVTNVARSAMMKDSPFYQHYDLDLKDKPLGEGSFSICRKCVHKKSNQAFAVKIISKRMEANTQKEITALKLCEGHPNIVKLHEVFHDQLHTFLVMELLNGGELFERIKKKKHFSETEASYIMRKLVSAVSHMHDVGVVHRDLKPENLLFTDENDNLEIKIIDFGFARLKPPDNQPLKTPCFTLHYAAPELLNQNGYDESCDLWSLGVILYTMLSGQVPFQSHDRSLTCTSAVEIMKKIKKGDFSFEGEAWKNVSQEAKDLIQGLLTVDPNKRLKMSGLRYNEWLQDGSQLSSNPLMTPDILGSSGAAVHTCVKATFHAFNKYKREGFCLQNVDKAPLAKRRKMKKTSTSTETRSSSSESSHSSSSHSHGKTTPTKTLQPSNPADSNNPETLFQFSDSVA
human Phosphodiesterase 10 (PDE10), PDE10A (gene 10846), sequence (Q9Y233 whole entry, looked up): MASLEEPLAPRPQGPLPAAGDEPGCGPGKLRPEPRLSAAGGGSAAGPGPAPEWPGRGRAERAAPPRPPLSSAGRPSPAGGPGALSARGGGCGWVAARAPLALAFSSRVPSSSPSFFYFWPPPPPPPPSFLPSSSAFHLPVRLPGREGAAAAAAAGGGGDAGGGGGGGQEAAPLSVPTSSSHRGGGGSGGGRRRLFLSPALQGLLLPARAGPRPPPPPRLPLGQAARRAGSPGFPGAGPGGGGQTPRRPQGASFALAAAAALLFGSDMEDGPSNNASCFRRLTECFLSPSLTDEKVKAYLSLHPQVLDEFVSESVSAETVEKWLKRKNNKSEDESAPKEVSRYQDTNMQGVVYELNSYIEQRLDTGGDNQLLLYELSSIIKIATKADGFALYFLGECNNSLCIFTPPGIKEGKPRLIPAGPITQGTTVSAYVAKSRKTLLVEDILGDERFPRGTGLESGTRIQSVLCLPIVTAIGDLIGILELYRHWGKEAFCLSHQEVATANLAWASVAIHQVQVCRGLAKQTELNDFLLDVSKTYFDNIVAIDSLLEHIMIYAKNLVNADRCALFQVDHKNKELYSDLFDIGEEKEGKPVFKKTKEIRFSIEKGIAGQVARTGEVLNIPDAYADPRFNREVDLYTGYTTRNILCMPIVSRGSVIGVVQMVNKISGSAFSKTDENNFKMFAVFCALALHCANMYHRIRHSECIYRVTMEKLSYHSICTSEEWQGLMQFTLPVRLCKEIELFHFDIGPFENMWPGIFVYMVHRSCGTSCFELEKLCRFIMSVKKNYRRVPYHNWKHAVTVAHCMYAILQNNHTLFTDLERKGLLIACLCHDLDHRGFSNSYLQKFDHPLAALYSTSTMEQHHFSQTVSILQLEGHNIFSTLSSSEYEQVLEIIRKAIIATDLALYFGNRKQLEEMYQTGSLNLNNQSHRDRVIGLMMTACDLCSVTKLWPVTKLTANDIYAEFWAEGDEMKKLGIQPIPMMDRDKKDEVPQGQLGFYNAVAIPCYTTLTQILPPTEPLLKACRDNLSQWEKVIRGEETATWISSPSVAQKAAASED
Serine/threonine-protein phosphatase PP1-alpha catalytic subunit (Homo sapiens), sequence (P62136 whole entry, looked up): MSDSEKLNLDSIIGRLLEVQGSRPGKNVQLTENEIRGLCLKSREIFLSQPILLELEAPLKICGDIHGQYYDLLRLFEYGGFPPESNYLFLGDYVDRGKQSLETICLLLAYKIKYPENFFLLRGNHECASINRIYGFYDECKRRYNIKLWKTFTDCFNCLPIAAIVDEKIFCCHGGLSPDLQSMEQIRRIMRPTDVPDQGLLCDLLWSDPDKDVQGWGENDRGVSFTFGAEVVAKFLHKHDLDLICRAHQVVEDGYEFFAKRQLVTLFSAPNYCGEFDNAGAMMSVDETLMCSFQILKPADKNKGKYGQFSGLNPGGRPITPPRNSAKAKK
human Matrix Metalloproteinase-3 (MMP3), MMP3 (gene 4314), sequence (P08254 whole entry, looked up): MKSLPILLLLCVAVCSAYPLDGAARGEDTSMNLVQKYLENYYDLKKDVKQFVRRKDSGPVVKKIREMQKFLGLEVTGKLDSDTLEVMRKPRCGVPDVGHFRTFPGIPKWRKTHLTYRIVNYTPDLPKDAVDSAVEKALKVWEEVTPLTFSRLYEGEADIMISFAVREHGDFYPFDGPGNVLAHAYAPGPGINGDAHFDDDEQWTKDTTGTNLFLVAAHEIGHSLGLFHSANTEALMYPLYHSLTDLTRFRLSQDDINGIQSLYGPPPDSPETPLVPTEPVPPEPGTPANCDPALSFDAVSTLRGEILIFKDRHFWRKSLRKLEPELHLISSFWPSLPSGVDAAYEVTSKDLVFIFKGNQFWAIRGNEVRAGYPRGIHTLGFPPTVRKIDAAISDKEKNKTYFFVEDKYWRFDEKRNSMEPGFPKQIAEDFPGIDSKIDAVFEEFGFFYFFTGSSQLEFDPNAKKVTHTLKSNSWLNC

Consider `OCC(O)CO`, for which the compound was called inactive in experiment [1]. Take `O=C1NC(=O)C(c2ccccc2)(c2ccccc2)N1`: the call in experiment [2] was inactive.

Turning to `c1ccc2occc2c1`, in experiment [1], the result was inactive.

Turning to `Cc1ccc(C(C)(C)C)c(O)c1`, the compound was classed as inactive in experiment [3]. Turning to `S=c1[nH]c2ccccc2s1`, the result in experiment [4] and in experiment [5] was inactive. With `O=C(N[C@@H](c1ccccc1)[C@@H]1CCCCN1)c1cccc(C(F)(F)F)c1Cl`, the compound was called inactive in experiment [5]. What is called AC50 is the midpoint of the concentration-response curve, whichever way the signal moves. Consider `CCCCc1nc2cccnc2n1Cc1ccc(-c2ccccc2-c2nnn[nH]2)cc1`, for which the concentration at half-maximal activity (AC50) in experiment [6] was 22.9 µM (active); in experiment [2] it was 11.6 µM (active); in experiment [7] it was 11.3 µM (active); in [8], 13 µM (active).

Consider `CN(C)C(=O)NC1(c2ccccc2)CCN(CC[C@@]2(c3ccc(F)c(F)c3)CN(C(=O)c3ccccc3)CCO2)CC1`, for which the result in experiment [4], in experiment [9] and in experiment [10] was inactive. The AC50 in experiment [7] was 40 µM (active).

As for `CC(C)(O)c1ccc(CNC(=O)c2cccnc2Oc2ccc(F)cc2)cc1`, the call in experiment [7] and in experiment [8] was inactive.

Turning to `CC(N)=O`, in [7], the result was inactive. The same measure, in the same setting: for `Oc1ccccc1O` the value was “inactive”. In the case of `CCCCOC(=O)CCCCC(=O)OCCCC`, the compound was classed as inactive in experiment [8]. With `CSc1ccc(Oc2ccc(S(N)(=O)=O)cc2CN(C)C)cc1C`, the compound was called inactive in experiment [3]. Take `CN(C)C(=O)NC1(c2ccccc2)CCN(CCC[C@]2(c3ccc(Cl)c(Cl)c3)CCCN(C(=O)c3ccccc3)C2)CC1`: the outcome in experiment [4], in experiment [2] and in experiment [5] was inactive. Turning to `CS(=O)(=O)c1ccc([C@@H](C[C@H]2CCC(=O)C2)C(=O)Nc2cnccn2)cc1Cl`, the concentration at half-maximal activity (AC50) in experiment [7] was 23.3 µM (active).
